# Beta apoptosis – beta cell apoptosis inhibition; INS-1E cytokine-induced death, ATP luminescence, 48 h; percent of positive-control rescue, neutral wells zero; 300,000 tested, 0.8% active; protection from apoptosis, % (concentration not given with the values);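 active means Every replicate reaches about 75%, or at least half do and their mean reaches it too, limit read from the data; inconclusive means At least half of replicates reach the limit but their mean does not; inactive means Under half of replicates reach the limit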;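 further: 0% = cytokine-treated negative control wells and 100% = positive control rescue; higher means more ATP so stronger rescue from cytokine killing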
# Jurkat NFkB inh – lowers PMA/ionomycin-induced NF-kB signal in Jurkat cells; 330,000 tested, 0.53% active; PMA/ionomycin-induced NF-kB luciferase reporter, luminescence; inhibition, % at 4 µM; AID 435003; in the data active means inhibition above about 50%
# 697 NFkB inh – inhibitors of the PMA/ionomycin-induced NF-kB reporter in 697 B cells. inhibition, % at 4 µM. 330,000 tested, 0.33% active. 697 B-cell NF-kB luciferase reporter, 16 h; in the data active means inhibition above about 35%
# Bfl-1 A1 inh – inhibitors of the anti-apoptotic protein A1, read as caspase activation; caspase activation, % (concentration not given with the values); AID 2462; MEF A1-2A-BIM cells, Caspase-Glo 3/7 luminescence, 3 h; percent of clofoctol response, vehicle zero; 330,000 tested, 0.066% active;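 active means over half of replicate activation scores above 10%, or exactly half above 10 with the replicate mean above 10; inconclusive means replicate mean below 10 yet half the replicates above 10; inactive means over half of replicates below 10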
# NTR1 ag – NTR1 (human) agonism. NTR1-U2OS beta-arrestin-GFP spot imaging, agonist mode. activation, % at 20 µM. 330,000 tested, 0.17% active;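 active means activation at or above 40% of the spot to cytoplasm intensity ratio, with at least 20 cells analyzed; inconclusive means wells under 20 cells, flagged as cytotoxic or low count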;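 further: 0% = DMSO without peptide and 100% = 100 nM NTR1 peptide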
# Target sequence (P30989 whole entry, looked up): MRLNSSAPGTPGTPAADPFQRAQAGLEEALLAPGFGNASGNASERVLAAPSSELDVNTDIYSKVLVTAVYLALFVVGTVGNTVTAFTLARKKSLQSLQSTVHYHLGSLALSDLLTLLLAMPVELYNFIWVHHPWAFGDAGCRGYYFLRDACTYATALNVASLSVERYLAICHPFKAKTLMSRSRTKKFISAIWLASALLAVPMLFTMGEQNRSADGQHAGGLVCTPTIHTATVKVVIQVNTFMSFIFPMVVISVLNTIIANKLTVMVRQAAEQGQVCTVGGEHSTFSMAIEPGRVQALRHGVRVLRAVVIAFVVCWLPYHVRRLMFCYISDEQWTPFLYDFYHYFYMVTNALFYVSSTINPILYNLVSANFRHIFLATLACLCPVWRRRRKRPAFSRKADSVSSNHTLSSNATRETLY
# Mdm2 MdmX PPI – disrupts the human Mdm2-MdmX interaction | AID 485346 | inhibition, % at 8 µM | 330,000 tested, 3% active | SaOS-2 split-luciferase Mdm2/MdmX complementation, luminescence | O15151+Q00987;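 active means inhibition of at least 50% at 8 µM in the primary screen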
# Mdm2 MdmX conf – human Mdm2/MdmX binding inhibition, confirmed. luminescent assay. inhibition, % at 8 µM. shares compounds with Mdm2 MdmX PPI. 10,000 tested, 55% active; in the data active means inhibition above about 40%
# FLuc counter – counter-screen for Mdm2/MdmX inhibitors: full-length luciferase; inhibition, % at 8 µM; shares compounds with Mdm2 MdmX PPI; 6,200 tested, 77% active; SaOS-2 full-length luciferase counterscreen, luminescence;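 active means mean inhibition at 8 µM reaching about 37%, which flags the compound as non-specific, limit read from the data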;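 further: p53-null SaOS-2 cells with luciferase driven by a doxycycline-inducible promoter; compound on cells about two nights before reading with doxycycline added after day one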
# Starred values were filed as active, the others as inactive; ? = inconclusive; / = no result given. This is a sample that favours compounds with a hit; in the whole collection about 3.8% have one here.
SMILES,Beta apoptosis,Jurkat NFkB inh,697 NFkB inh,Bfl-1 A1 inh,NTR1 ag,Mdm2 MdmX PPI,Mdm2 MdmX conf,FLuc counter
O=C1CCCCc2sc(Br)c([N+](=O)[O-])c2N1,-8,13,13,2,11,64*,30,57*
CC(=O)c1cccc(Nc2nc(-c3cccc([N+](=O)[O-])c3)cs2)c1,2,-25,-134,1,6,-53,/,/
Cc1c(CCOC(=O)CC23CC4CC(CC(C4)C2)C3)sc[n+]1CC(=O)c1ccccc1,26,-13,-48,0,21,54*,18,/
Nc1c(C(=O)CSc2nnc(Nc3ccc(F)cc3)s2)c(=O)[nH]c(=O)n1C1CC1,4,-16,-7,0,6,6,/,/
O=C(NCCC1CCCCN1S(=O)(=O)c1cccs1)C(=O)Nc1ccccc1 (centres undefined),/,-5,-6,-1,1,2,/,/
Cn1c(-c2ccccc2)c(/C=N/NC(=O)c2cccnc2)c2ccccc21,/,5,-3,1,4,35,/,/
COCc1ccc(C(=O)N2CCCC(C(=O)c3ccc(SC)cc3)C2)s1 (centres undefined),-3,0,2,-3,3,-7,/,/
COc1cc2c3nnc(-c4ccc(F)cc4)c-3cn(Cc3ccc(F)cc3)c2cc1OC,-1,25,-12,0,84*,100*,20,/
O=S(=O)(Nc1ccc(S(=O)(=O)N2CCCC2)cc1)c1ccc(F)cc1F,-4,-4,20,-1,-1,4,/,/
COc1ccc(OC(C)C(=O)Nc2cccc(F)c2)cc1 (centres undefined),4,1,5,0,0,8,/,/
Cc1nn(Cc2ccc(Cl)c(Cl)c2)c(C)c1NC(=O)c1sc2ccccc2c1Cl,-3,-2,15,0,4,53*,14,/
COc1ccccc1N1CCN(CC(=O)Nc2ccc(CN3CCCCC3)cc2)CC1,-5,-2,-8,0,-1,-13,/,/
COC(=O)N1C(=O)[C@](c2ccccc2)(C(C)C)N1C(=O)OC,3,16,12,-1,3,35,/,/
COc1cc(C(=O)N/C(=C\c2cn(C)c3ccccc23)C(=O)NCCCN2CCOCC2)cc(OC)c1OC,0,2,11,0,1,5,/,/
COC(=O)c1ccc(CSCc2ccc(C#N)cc2)cc1,1,-3,-10,0,0,-18,/,/
CCCCC1CCC(C(=O)N(CCCC)c2c(N)n(CCCC)c(=O)[nH]c2=O)CC1 (centres undefined),49,12,-15,1,7,99*,28,/
CC(C)(C)OC(=O)NCc1ccc(NC(=O)c2nc[nH]c2C(=O)NCCCNC(=O)c2[nH]cnc2C(=O)Nc2ccc(CNC(=O)OC(C)(C)C)cc2)cc1,11,-7,10,-1,12,86*,20,/
CCN1C(=O)[C@H]2[C@@H](c3ccc(-c4ccc(F)cc4)c(OC)c3)N[C@@](Cc3ccccc3)(C(=O)OC)[C@H]2C1=O,8,0,28,1,3,58*,19,/
COc1ccc(C(=O)NCC(c2ccco2)N2CCc3ccccc3C2)cc1 (centres undefined),-7,14,0,0,1,0,/,/
O=C(NCC(c1ccco1)N1CCOCC1)c1ccc(C(F)(F)F)cc1 (centres undefined),-3,5,-10,0,1,7,/,/
Cc1cc(NC(=O)CSc2nc3ccccc3c(=O)n2C(C)c2ccccc2)no1 (centres undefined),4,-7,-69,0,1,72*,26,/
CCc1nn(CCCC(=O)N2CCN(c3cccc(C)c3C)CC2)c(=O)c2cc3occc3n12,-3,20,-16,-1,37,93*,61*,78*
Cc1ccc(NC(=O)Cn2c(O)c(N=NC(=O)c3ccncc3)c3ccccc32)cc1,-3,4,-11,0,0,-17,/,/
Cc1ccc(O)c(CNCCNCc2cc(C)ccc2O)c1,53,29,-6,1,-2,73*,52*,33
COc1cc(F)cc(-c2ccc3c(c2)c(-c2cccs2)c(-c2cc(OC)cc(OC)c2)n3C)c1,1,47,6,-1,3,54*,55*,57*
SMILES,Beta apoptosis,Jurkat NFkB inh,697 NFkB inh,Bfl-1 A1 inh,NTR1 ag,Mdm2 MdmX PPI,Mdm2 MdmX conf,FLuc counter
Cc1n[nH]c(C)c1CCNC(=O)C1CCC(=O)N(CCc2cccc(F)c2)C1 (centres undefined),-1,-4,-2,1,0,6,/,/
Cc1sc2ncnc(Nc3ccccc3)c2c1C,1,3,-7,1,1,12,/,/
CCCn1c(NCc2ccco2)nc2c1c(=O)n(C)c(=O)n2C,1,10,-23,0,0,-7,/,/
COc1ccc(CCNC(=O)c2cc3c(=O)n4ccccc4nc3n(CCCN3CCOCC3)c2=N)cc1,15,35,-16,0,3,54*,13,/
C=C(C)Cn1c(SCC)nc2ccccc2c1=O,0,-6,-12,2,0,9,/,/
COc1ccc2nc(NC(=O)C3CCN(S(=O)(=O)c4cccs4)CC3)sc2c1,3,1,-21,1,7,52*,15,/
O=C(O)c1ccc(-c2noc(-c3cccc(F)c3)n2)cc1,-7,-54,-125,1,-1,-22,/,/
Cc1oc(-c2ccccc2F)nc1CS(=O)CC(=O)NC1CCCC1 (centres undefined),5,8,1,-1,1,10,/,/
COc1cccc(/C=C2/Sc3ccc(C(=O)NCCN4CCCC4)cc3NC2=O)c1,/,-6,6,1,6,58*,10,/
C1CCCCCC(NCCN2CCNCC2)CCCCC1,1,23,-27,0,5,97*,93*,23
O=C(ONC1=NCCCCC1)c1cccc([N+](=O)[O-])c1,5,8,0,0,0,56*,18,/
CCn1cc([N+](=O)[O-])c(C(=O)N2N=C(c3ccc4ccccc4c3)CC2c2cc(Br)ccc2O)n1 (centres undefined),27,-10,-1,-1,6,99*,41*,39*

# High-throughput results (PubChem BioAssay)
